# Mot1-301 SUMO: SUMOylation pathway inhibition by Mot1-301 growth rescue; growth rescue, % at 18.8 µM; S. cerevisiae Mot1-301 growth rescue, ATP luminescence, 38.5C; percent above DMSO median, 100 means doubled; 1% of 320,000 active; AID 2716;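 active means every valid replicate shows activation above 250% relative to neutral control wells; inactive means the rest, any valid replicate at or below 250%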;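 further: OY570 slx delta 5 strain wells were the positive control but not used for scaling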
# NadD inh: NadD (S. aureus) enzyme inhibition. inhibition, % at 20 µM. purified NadD enzyme, colorimetric absorbance read-out. AID 602399. 0.78% of 360,000 active; in the data active means inhibition above about 26%
# Calb FLC: affects C. albicans growth with fluconazole | C. albicans CaCi-2 (fluconazole-resistant clinical isolate) + fluconazole, Alamar Blue growth, 48 h | growth inhibition, % (concentration not given with the values) | 0.57% of 300,000 active;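 active means growth inhibition above about 58% in most replicates, limit read from the data, passing the limit was not always enough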;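 further: all wells also contain fluconazole at 8 µg/ml as a sub-toxic cotreatment; 0% = median of DMSO wells and 100% = median of geldanamycin control wells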
# ATG4B inh: inhibitors of human ATG4B cysteine protease; Q9Y4P1; inhibition, % at 8.33 µM; ATG4B cleavage of LC3-PLA2, NBD-HPC fluorescence, 1 h; 0.51% of 340,000 active; AID 504462; in the data active means inhibition above about 40%
# FAS-TE inh: inhibitors of human fatty acid synthase thioesterase domain; P49327; recombinant FAS-TE, OMFH fluorogenic substrate, fluorescence endpoint; inhibition, % at 15 µM; 0.67% of 360,000 active;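 active means compounds whose normalised, plate-corrected inhibition of enzyme fluorescence in the single-dose primary screen is 50% or more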;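 further: 0% = DMSO with enzyme and 100% = substrate without enzyme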
# NadD conf: NadD (S. aureus) inhibition, single concentration confirmation | shares compounds with NadD inh | purified S. aureus NadD, colorimetric enzyme assay | inhibition, % at 20 µM | 13% of 2,000 active; in the data active means inhibition mostly above about 42%, no sharp cut-off; inactive means mostly below about 42%
# An asterisk follows results filed as active; . = not tested or not shown. Hits are enriched below; roughly 3.1% of the tested compounds scored in any of these assays.
SMILES,Mot1-301 SUMO,NadD inh,Calb FLC,ATG4B inh,FAS-TE inh,NadD conf
O=C(Nc1nc(-c2ccccn2)cs1)c1ncc(Cl)c(Cl)c1Cl,98,36*,-10,39,4,5
CN1CCN(S(=O)(=O)c2ccc(Oc3cccc(C(F)(F)F)c3)nc2)CC1,-12,-6,7,-1,-4,.
O=C(Nc1cccc(S(=O)(=O)NC2=NCCC2)c1)c1cc(-c2ccco2)nc2ccccc12,208,68*,-4,10,1,78*
Cc1cccc(C)c1-n1nnnc1C(c1ccnc2ccccc12)N(Cc1ccccc1)Cc1ccccc1 (stereo not given),.,32*,.,.,28,28
Fc1ccccc1CNCC1CCCO1 (stereo not given),.,5,10,-11,-4,.
O=C1[C@H]2[C@@H](c3ccc(F)cc3)N3C(=O)N(c4cccc(Br)c4)C(=O)[C@@]3(Cc3ccc(Cl)cc3)[C@H]2C(=O)N1C1CCCCC1,6,31*,16,-3,35,13
C/C(=N\NC(=O)c1ccc(-n2cnnn2)cc1)c1ccc(C)cc1,-1,-3,.,1,-4,.
O=C(CN(C1CCCCC1)S(=O)(=O)c1ccc(Cl)cc1)N1CCOCC1,-9,4,-3,-7,-3,.
Cc1cc(-c2csc(NC(=O)c3ccc(C#N)cc3)n2)c(C)n1Cc1ccco1,-8,34*,-1,0,9,24
CCOc1ccc(CCN2C(=O)C(=O)N([C@@H](CC(C)C)CN3CCC[C@H]3CN3C(=O)C(=O)NC[C@@H]3Cc3ccccc3)C[C@@H]2Cc2ccc(O)cc2)cc1,.,35*,.,.,5,34
CC(C)CC(=O)Nc1ccc(N2CCN(C(=O)c3cccs3)CC2)cc1,-8,-1,-2,2,-4,.
Cc1ccc(S(=O)(=O)N(C)C)cc1-n1c(SCC(=O)Nc2ccc(F)cc2Cl)nc2ccccc2c1=O,0,9,-2,-21,23,.
Nc1ccccc1Sc1nc2ccccc2[nH]1,.,34*,7,-7,-114,34
Cc1ccc2[nH]c(=O)c(C(c3nnnn3Cc3ccccc3)N3CCc4ccccc43)cc2c1 (stereo not given),-21,32*,24,-13,8,22
COC(=O)/C=C1\SC(=Nc2ccc(OC)cc2)NC1=O,-10,7,-6,0,-6,.
CCc1oc(C(=O)O)cc1CN(CC)CC,-8,-1,0,0,-6,.
Nc1cc(C(Cl)=C(Cl)Cl)c(S(N)(=O)=O)cc1S(N)(=O)=O,-1,5,.,4,0,.
COc1cccc(N2CCN(C(=O)C3CCN(S(=O)(=O)c4ccc5c(c4)CC(C)N5C(C)=O)CC3)CC2)c1 (stereo not given),-7,6,0,-12,8,.
COc1ccc(-c2nc(CS(=O)(=O)CC(=O)NCc3ccccc3OC)c(C)o2)cc1,39,-8,-7,5,3,.
COc1cc(C2C(C#N)=C(N)Oc3c2ccc2ccccc32)ccc1OCC(=O)Nc1ccc(C)cc1 (stereo not given),7,40*,4,12,13,37
Cc1sc2nc(CN3CCOCC3)nc(N3CCN(S(=O)(=O)c4ccccc4)CC3)c2c1C,3,3,.,19,12,.
Cc1cccc(CCN2CCC(C(=O)c3ccc(NS(C)(=O)=O)cc3)CC2)n1,-6,.,.,.,.,.
Cc1nc(SCC(=O)c2cc3ccccc3oc2=O)c(C#N)c(-c2ccccc2)c1C(=O)Nc1ccccc1,-2,28*,2,-6,-6,-6
N#CCCN(C(=O)COC(=O)c1cccc(S(=O)(=O)Nc2ccc([N+](=O)[O-])cc2)c1)c1ccccc1,444,-3,2,-10,0,.
COCCN1C(=O)/C(=C/c2ccc(Oc3ccc([N+](=O)[O-])cn3)c(OC)c2)SC1=Nc1ccccc1,-4,9,-32,-3,28,.
SMILES,Mot1-301 SUMO,NadD inh,Calb FLC,ATG4B inh,FAS-TE inh,NadD conf
CCNC(=S)Nc1cc(Cl)ccc1Oc1ccccc1,-21,0,-8,8,7,.
Cc1nc2c(c(=O)n1CCC1=CCCCC1)c1nc3ccccc3nc1n2/N=C/c1ccco1,-10,49*,-22,-12,16,18
Cc1ccc2cc3cc(C(=O)N(CC(=O)NC4CCCC4)c4cccc(C)c4C)sc3nc2c1,-3,34*,9,19,34,11
Cc1sc2nc(C3CC3)nc(N3CCN(S(=O)(=O)c4ccc(F)cc4)CC3)c2c1C,-14,35*,2,14,46,6
FC(F)(F)c1ccccc1Cc1c(-c2cccc(Cl)c2)nc2ccc(Br)cn12,.,7,.,.,9,.
Cc1ccc2[nH]cc(CCNC(=O)c3cccs3)c2c1,7,-8,3,0,1,.
C(=N\Nc1nc2ccccc2s1)/c1ccc2c(c1)OCO2,-2,0,-7,-20,-2,.
[O-]/C(=C(\C(=S)Nc1ccccc1F)[n+]1ccccc1)c1ccc(-c2ccccc2)cc1,7,31*,-1,0,8,3
COc1ccc(/C=C/C(=O)c2nc3ccccc3n2CC(=O)c2ccc(OC)cc2)cc1,16,30*,-3,-17,15,25
CN1CCCN(S(=O)(=O)c2ccc(Cl)c(Cl)c2)CC1,.,-11,-3,5,-7,.
CCOc1ccc(CCN2C(=O)C(=O)N([C@@H](CC(C)C)CN3CCC[C@H]3CN3C(=O)C(=O)NC[C@@H]3Cc3ccccc3)C[C@@H]2Cc2ccccc2)cc1,.,34*,.,.,12,38
Cc1nc2ccccc2cc1OCc1ccc(Cl)cc1,12,-4,34,5,24,.
O=C(NNC(=O)c1cc(-c2ccc(Cl)cc2)nc2ccccc12)c1csc(N2CCOCC2)n1,55,31*,82*,-15,18,37*
Cc1cccc2sc(NNC(=O)c3cc(-c4cccs4)nc4ccccc34)nc12,-15,49*,85*,-3,11,48*
CCC1(C2=CCCCC2)C(=O)NC(=S)N=C1N (stereo not given),.,2,.,2,-6,.
CCCCC(=O)N(C)c1c(C)nc2ccc(C(=O)N(CC)CCN(C)C)cn12,.,3,.,.,-8,.
CCCCCCN1C[C@@H](n2cc(C3CC3)nn2)[C@H](O)C[C@@H]1c1ccc(Cl)cc1,.,0,.,.,11,.
COc1ccc(Oc2c(OC)cc(NCc3ccc(CN)cc3)c3ncccc23)cc1,.,70*,.,.,-16,66*
Oc1ccc2ccccc2c1/C=C/c1ccc2c(Br)cc(Br)c(O)c2n1,.,58*,.,3,21,33
O=C(c1cccc(S(=O)(=O)N2CCN(c3ccc(F)cc3)CC2)c1)N1CCN(c2ccccc2O)CC1,.,38*,.,-54,41,9
COCCCC1CCN(C(=O)c2cc(COc3ccc(C)nc3)on2)CC1,3,2,-1,2,-5,.
O=C(Nc1ccc(N2CCOCC2)cc1)c1ccc2nc(-c3ccco3)c(-c3ccco3)nc2c1,.,10,5,11,-7,.
